DT40 TDP1 CPT: qHTS for Inhibitors of human tyrosyl-DNA phosphodiesterase 1 (TDP1): qHTS in cells in presence of CPT. chicken DT40 Tdp1-/-;hTDP1 cells + 20 nM CPT, ATP luminescence, 48 h. Potency, µM (series often up to 46.2 µM), actives largely listed as inhibitors. 420,000 compounds, 12% hits; further: nearly all actives have a fitted effect of over 55% in size
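Chicken DT40 Tdp1-/- cells stably complemented with human TDP1 were seeded at 400 cells/well in medium containing 20 nM camptothecin, exposed to pin-transferred compounds, and grown at 37 °C for at least 48 hr. Viability was read as ATP luminescence.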
RORgamma inh: qHTS for inhibitors of ROR gamma transcriptional activity. Nuclear receptor ROR-gamma (Mus musculus), P51450. Drosophila S2 Gal4-RORgamma UAS-luciferase reporter, 20 h. Potency, µM (series often up to 53.6 µM), usual class: inhibitors. 310,000 compounds, 5.4% hits; further: nearly all actives have a fitted effect of over 60% in size
Target sequence (P51450 whole entry, looked up, the tested form may be a part): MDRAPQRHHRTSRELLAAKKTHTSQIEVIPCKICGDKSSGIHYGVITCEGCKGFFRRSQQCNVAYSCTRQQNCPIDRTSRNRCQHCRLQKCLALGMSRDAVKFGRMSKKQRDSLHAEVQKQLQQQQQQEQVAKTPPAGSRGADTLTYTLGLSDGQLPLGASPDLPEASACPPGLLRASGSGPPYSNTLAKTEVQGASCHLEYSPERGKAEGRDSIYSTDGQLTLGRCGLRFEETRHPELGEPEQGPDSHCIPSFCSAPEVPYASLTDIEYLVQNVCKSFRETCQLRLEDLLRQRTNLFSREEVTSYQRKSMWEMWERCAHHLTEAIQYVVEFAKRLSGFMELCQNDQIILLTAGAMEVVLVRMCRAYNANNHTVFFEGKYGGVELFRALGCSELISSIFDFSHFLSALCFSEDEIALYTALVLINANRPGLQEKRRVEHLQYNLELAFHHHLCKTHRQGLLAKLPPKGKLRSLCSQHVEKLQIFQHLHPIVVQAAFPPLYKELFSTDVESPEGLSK
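Luminescence from a UAS-regulated Photinus luciferase reporter in stably transfected Drosophila Schneider cells is measured; decreased signal marks ROR gamma inhibition. Fusion expression is induced by 700 uM copper sulfate for 20 hr.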
VP16 counter: VP16 counterscreen qHTS for inhibitors of ROR gamma transcriptional activity | 310,000 compounds, 3.5% hits | Potency, µM (highest dose often 53.6 µM), hits mostly inhibitors | Drosophila S2 Gal4-VP16 UAS-luciferase, luminescence, 20 h;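 further: Gal4-VP16 expression switched on by copper sulfate through the metallothionein promoter; nearly all actives have a fitted effect of over 50% in size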
TDP1 block: qHTS Assay for Inhibitors of Tyrosyl-DNA Phosphodiesterase (TDP1) | Tyrosyl-DNA phosphodiesterase 1 (Homo sapiens), Q9NUW8 | recombinant TDP1, AlphaScreen DNA substrate cleavage | Potency, µM (titrated, usually from 130 µM), most hits filed as inhibitors | 350,000 compounds, 0.28% hits; further: nearly all actives have a fitted effect of over 40% in size
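Signal: AlphaScreen proximity between streptavidin donor and anti-FITC acceptor beads on intact substrate. Reaction: Tdp1 1 nM, substrate 15 nM final, 5 min RT after 15 min compound preincubation.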
TDP1 cell noCPT: qHTS for Inhibitors of human tyrosyl-DNA phosphodiesterase 1 (TDP1): qHTS in cells in absence of CPT; 420,000 compounds, 15% hits; Potency, µM (top dose mostly 46.2 µM), hits mostly inhibitors; DT40 Tdp1-/- hTDP1 cells, no CPT, ATP luminescence, 48 h; further: nearly all actives have a fitted effect of over 55% in size
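Chicken DT40 Tdp1-/- cells stably complemented with human TDP1 were seeded at 400 cells/well with DMSO in place of 20 nM camptothecin. After compound pinning, cells grew at least 48 hr at 37 °C; viability read by CellTiter-Glo luminescence.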
A number is an active result; . = inactive; ? = inconclusive; / = not tested or not shown; [ ] = another dose, or the depositor's remark. Rows were chosen to be rich in hits. Some 19% of all compounds tested hit in one or more screens of this group. The call rests on the fitted dose curve; in most records, active means well fitted curve in the direction sought with a large enough effect; inconclusive means small, poorly fitted or top-dose-only effect, or another doubt; inactive means no such curve, though single readings can be large; an effect the other way counts as inactive or inconclusive.

SMILES	DT40 TDP1 CPT	RORgamma inh	VP16 counter	TDP1 block	TDP1 cell noCPT
COc1ccc(-n2c(C)c(C(C)=O)c3cc(OC(=O)c4ccc(C)cc4)ccc32)cc1	?	/	/	.[12.3 µM]	23.1µM
CCCCC(=O)NC(c1cccc([N+](=O)[O-])c1)c1ccc2cccnc2c1O (stereo unspecified)	3.7µM	/	/	/	2.9µM
CCCC(=O)N(c1ccc2oc(C)c(C(C)=O)c2c1)S(=O)(=O)c1ccc(CC)cc1	/	/	/	.	/
CN(C)C(=O)Oc1cccc([N+](C)(C)C)c1	.	.	.	.	.
COc1c(Cl)cc(C(=O)Nc2cccc(-c3nc4ccccc4[nH]3)c2)cc1Cl	?	/	/	.[12.3 µM]	23µM
CCNC(=S)NS(=O)(=O)c1ccc(C)cc1	.	?	?	.	.
COc1ccc(C2=Nc3ccc(F)cc3NC(c3cccc(C(F)(F)F)c3)=N2)cc1	23µM	/	/	.	?
COc1ccc(COC(=O)c2ccc3c(=O)n4c(nc3c2)CCC4)cc1F	/	.	.	.	/
CN(C)CCCn1cnc2c(c1=N)C(c1ccccc1)c1ccc3ccccc3c1O2 (stereo unspecified)	6.5µM	18µM	?	/	?
COc1ccc(-n2c(=O)c3sc4ccccc4c3n(CC(=O)NCc3ccccc3)c2=O)cc1	?	/	/	.	?
CCCCN(CC)CCNC(=O)Cn1c(=O)c2cccn2c2cccnc21	?	/	/	.	?
CCC1CCCCN1S(=O)(=O)c1ccc(NC(=O)c2nc(S(C)(=O)=O)ncc2Cl)cc1 (stereo unspecified)	1.5µM	3.2µM	4µM	.	2.6µM
O=c1[nH][nH]c2c1[C@H](CCc1cccc(Cl)c1)O[C@H](CCc1ccccc1)C2	?	/	/	/	18µM
Cc1coc2c(C)c3oc(=O)c(CC(=O)N4CCCCC4)c(C)c3cc12	?	/	/	.	?
COc1ccc(N2C(=O)CSC23C(=O)N(C)c2ccccc23)cc1Cl (stereo unspecified)	/	/	/	.	/
CC1CCN(C(=O)c2cnn(-c3cccc(Cl)c3)c2C2CCN(C(=O)OC(C)(C)C)CC2)CC1	21µM	/	/	.	?
O=C(Nc1cccc(C(F)(F)F)c1)c1ccc(F)c(S(=O)(=O)N2CCc3ccccc3C2)c1	15µM	/	/	.	13µM
CCc1ccc(C2c3[nH]c4ccccc4c3CCN2C(=O)CN2CCN(CC)CC2)cc1 (stereo unspecified)	?	.	.	.	26µM
O=C1/C(=C/c2ccccc2)Oc2ccccc21	/	.[10 µM]	.[10 µM]	.[21 µM]	/
CCCc1c(-c2cccc(Br)c2)ncn1Cc1cccc(-c2ccccc2)c1	16.4µM	/	/	/	20.6µM
COc1ccnc(CS(=O)c2nc3cc(C(O)(F)F)ccc3[nH]2)c1OC (stereo unspecified)	.	.	.	/	?
COC(=O)C1=C(C)NC(C)=C(C(=O)OC)C1/C=C/c1ccccc1	.	.	.	.	.
CC(NC1=CC(=O)c2cccnc2C1=O)C(O)c1ccccc1 (stereo unspecified)	1.5µM	/	/	/	3.3µM
Cc1ccc(SCc2nc3ccccc3[nH]2)cc1	?	?	.	.	?
Cc1noc(C)c1CC(=O)N1CCCC(C(=O)c2ccc(C(C)(C)C)cc2)C1 (stereo unspecified)	20.6µM	.	?	/	20.6µM
SMILES	DT40 TDP1 CPT	RORgamma inh	VP16 counter	TDP1 block	TDP1 cell noCPT
COc1ccc(N2C(=O)CC(Sc3nnnn3-c3ccc(F)cc3)C2=O)cc1 (stereo unspecified)	1.46µM	11.2µM	.[10 µM]	.	2.91µM
CCOC(=O)c1c2n(c3c(NCc4ccccc4)ncnc13)CCCC2	?	.	.	.	21µM
O=C(Nc1ccc(F)cc1)c1ccc(CN2CC(=O)N3CCCCC3C2=O)cc1 (stereo unspecified)	.	/	/	.	.
COCOCCn1cc(CN2CCS(=O)(=O)N(Cc3ccc(-c4ccc(OC)nc4)cc3)C(C)C2=O)nn1 (stereo unspecified)	.	/	/	/	.
COCCn1c(C)cc(C(=O)COc2nc3ccccc3nc2C)c1C	16µM	.	?	.	15µM
O=C(NC1CCCC1)C(c1cccnc1)N(Cc1ccccc1)C(=O)c1csnn1 (stereo unspecified)	.	.	.	.	.
